Usually AC50 stands for the concentration at which the activity in the assay is half-maximal.

For 18 molecules, outcome and AC50 results are on record in PubChem BioAssay (EPA / NIEHS).

The structures appear in SMILES notation. Records with an inconclusive call do not appear. Activity calls are given as the source filed them. The calls were made as follows, unless noted: active = hit-call score of the fitted dose curve at least 0.9, where 1 is the maximum; inactive = score below 0.9.

Assay [1] concerns the target human RAR-related Orphan Receptor gamma (RORg), RORC (gene 6097) (UniProt P51449). Nature of the assay: ATG_RORg_TRANS: Attagene TRANS-FACTORIAL HepG2 Assay for human RAR-related Orphan Receptor gamma (RORg) (AID 2283011; active = hit-call score of the fitted dose curve at least 0.9, where 1 is the maximum). Put shortly:
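Readout: reporter transcript induction (RT-PCR, fluorescent primer extension, capillary electrophoresis) after 24 h compound exposure of transiently transfected HepG2 cells carrying a RORg-Gal4 chimera and GAL4-UAS reporters; DMSO served as baseline, with increasing signal fitted.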

Assay [2] has as its target human Thyroid Receptor alpha (THRa1), THRA (gene 7067) (UniProt P10827). Kind of assay: ATG_THRa1_TRANS: Attagene TRANS-FACTORIAL HepG2 Assay for human Thyroid Receptor alpha (THRa1) (AID 2283014; active = hit-call score of the fitted dose curve at least 0.9, where 1 is the maximum). In outline: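 HepG2 cells transiently transfected with multiplexed GAL4-UAS reporter units for exogenous chimeric THRa1-Gal4; reporter mRNA measured 24 h after dosing by RT-PCR, 6-FAM labelling, HpaI digestion and capillary electrophoresis. Gain-of-signal fitted versus DMSO baseline.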

Read-out in assay [3]: E-selectin (Homo sapiens) (UniProt P16581)
Kind of assay: BSK_3C_Eselectin: BioMAP Diversity Plus: 3C Assay for Eselectin Biomarker Activity (AID 2283015). The conditions noted are these: primary human endothelial cells (HUVEC); actives raise or lower the signal. Put shortly: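 Primary human umbilical vein endothelial cells (3C system) were dosed with chemical and cell-surface E-selectin measured by ELISA 24 h later. Bidirectional curve fitting used DMSO as negative control and baseline.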

Read-out in assay [4]: Interleukin-1 alpha (IL1a), IL1A (gene 3552)
Nature of the assay: BSK_BE3C_IL1a: BioMAP Diversity Plus: BE3C Assay for Interleukin-1 alpha (IL1a) Biomarker Activity (AID 2283016). The following applies: primary human bronchial epithelial cells; actives raise or lower the signal. Put shortly: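 Human primary bronchial epithelial cells, 24 h chemical exposure; IL-1a quantified by ELISA, fitted bidirectionally against DMSO. Cytotoxicity assessed in parallel by SRB total-protein staining at the time of measurement.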

Read-out in assay [5]: Monocyte Chemoattractant Protein-1 (MCP1), CCL2 (gene 6347)
Kind of assay: BSK_4H_MCP1: BioMAP Diversity Plus: 4H Assay for Monocyte Chemoattractant Protein-1 (MCP1) Biomarker Activity (AID 2283018). The conditions noted are these: primary human endothelial cells (HUVEC); actives raise or lower the signal. In outline:
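Human umbilical vein endothelial cells (4H system) exposed to chemicals for 24 h in 96-well format. MCP-1 measured by ELISA; bidirectional fitting against DMSO, with SRB total-protein staining in parallel cultures for cytotoxicity.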

Read-out in assay [6]: Interleukin-8 (IL8), CXCL8 (gene 3576)
Kind of assay: BSK_3C_IL8: BioMAP Diversity Plus: 3C Assay for Interleukin-8 (IL8) Biomarker Activity (AID 2283020). The following applies: primary human endothelial cells (HUVEC); actives raise or lower the signal. Put shortly: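 Primary human umbilical vein endothelial cells were dosed for 24 h. IL-8 was quantified by ELISA and fitted bidirectionally against DMSO. Cytotoxicity was assessed in parallel cultures by SRB staining at 560 nm.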

Read-out in assay [7]: Monokine induced gamma interferon (MIG), CXCL9 (gene 4283)
Nature of the assay: BSK_3C_MIG: BioMAP Diversity Plus: 3C Assay for Monokine induced gamma interferon (MIG) Biomarker Activity (AID 2283021). The conditions noted are these: primary human endothelial cells (HUVEC); actives raise or lower the signal. In outline: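 HUVEC primary endothelial cultures dosed with chemical; MIG quantified by ELISA at 24 h. Data fitted bidirectionally against DMSO control, with parallel SRB total-protein staining for cytotoxicity.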

Assay [8] can be described thus: BSK_3C_SRB: Viability Assessment in the BioMAP Diversity Plus: 3C Assay (AID 2283023).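 Also: fitted both ways against DMSO so a hit may be signal rise or drop.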 The following applies: primary human endothelial cells (HUVEC). In outline: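 Primary human umbilical vein endothelial cells in the 3C system were read 24 h after compound dosing. Total protein was stained with 0.1% sulforhodamine B after 10% TCA fixation and read at 560 nm, with bidirectional fitting against DMSO as baseline.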

Read-out in assay [9]: Matrix Metallopeptidase 1 (MMP1), MMP1 (gene 4312)
Kind of assay: BSK_BE3C_MMP1: BioMAP Diversity Plus: BE3C Assay for Matrix Metallopeptidase 1 (MMP1) Biomarker Activity (AID 2283024). The conditions noted are these: primary human bronchial epithelial cells; actives raise or lower the signal. Put shortly:
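Human primary bronchial epithelial cells (BE3C system) dosed for 24 h; MMP-1 quantified by ELISA. Bidirectional fit against DMSO; cytotoxicity tracked in parallel cultures by SRB total-protein staining.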

Assay [10] in a line: BSK_3C_Vis: BioMAP Diversity Plus: 3C Assay for Morphology Visualization (AID 2283025).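 Also: fitted both ways so gain or loss versus DMSO counts.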 The conditions noted are these: primary human endothelial cells (HUVEC). In outline:
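Human umbilical vein endothelial cell morphology was inspected by light microscopy 24 h after chemical dosing; scored bidirectionally relative to DMSO.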

Read-out in assay [11]: Pselectin, SELP (gene 6403)
Nature of the assay: BSK_4H_Pselectin: BioMAP Diversity Plus: 4H Assay for Pselectin Biomarker Activity (AID 2283026). The conditions noted are these: primary human endothelial cells (HUVEC); actives raise or lower the signal. Put shortly: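 Primary human umbilical vein endothelial cells were treated 24 h, and cell-surface P-selectin was then quantified by ELISA. Bidirectional fit versus DMSO; cytotoxicity checked in parallel cultures by SRB total-protein staining.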

Assay [12] can be described thus: BSK_4H_SRB: Viability Assessment in the BioMAP Diversity Plus: 4H Assay (AID 2283027).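 Also: cells exposed to compound for 24 h before staining.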 The following applies: primary human endothelial cells (HUVEC). Put shortly: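 Absorbance at 560 nm of SRB-stained total protein served as the viability read-out in confluent primary human umbilical vein endothelium 24 h after chemical treatment. Curves were fitted bidirectionally against DMSO as negative control.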

A short description of assay [13]: BSK_BE3C_SRB: Viability Assessment in the BioMAP Diversity Plus: BE3C Assay (AID 2283028). The conditions noted are these: primary human bronchial epithelial cells. In outline:
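Human primary bronchial epithelial cells were exposed to test chemicals for 24 h. Total protein in parallel cultures was then measured by staining with 0.1% sulforhodamine B after 10% TCA fixation, with absorbance read at 560 nm. Activity was fitted bidirectionally against DMSO.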

Read-out in assay [14]: Thrombomodulin, THBD (gene 7056)
Nature of the assay: BSK_3C_Thrombomodulin: BioMAP Diversity Plus: 3C Assay for Thrombomodulin Biomarker Activity (AID 2283029). The following applies: primary human endothelial cells (HUVEC); actives raise or lower the signal. In outline:
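Human umbilical vein endothelial cells were exposed to chemicals for 24 h; cell-surface thrombomodulin quantified by ELISA, with bidirectional fitting against DMSO baseline.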

Read-out in assay [15]: Urokinase-type plasminogen activator receptor (uPAR), PLAUR (gene 5329)
Nature of the assay: BSK_4H_uPAR: BioMAP Diversity Plus: 4H Assay for Urokinase-type plasminogen activator receptor (uPAR) Biomarker Activity (AID 2283030). The conditions noted are these: primary human endothelial cells (HUVEC); actives raise or lower the signal. In outline: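 Primary human umbilical vein endothelial cells were exposed to chemical for 24 h before cell-surface uPAR was quantified by ELISA. Activity was fitted bidirectionally against the DMSO negative control baseline.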

In assay [16] the target is Retinoic acid receptor RXR-alpha (Homo sapiens) (UniProt P19793). Kind of assay: ATG_RXRa_TRANS: Attagene TRANS-FACTORIAL HepG2 Assay for human Retinoid X Receptor alpha (RXRa) (AID 2283012; active = hit-call score of the fitted dose curve at least 0.9, where 1 is the maximum). Put shortly:
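HepG2 cells transiently transfected with GAL4-UAS reporter units and chimeric RXRa-Gal4 protein, treated 24 h. Reporter mRNA measured by RT-PCR, fluorescent labelling, HpaI digestion and capillary electrophoresis. Induction fitted against DMSO.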

Assay [17] concerns the target human Vitamin D Receptor (VDR), VDR (gene 7421) (UniProt P11473). Nature of the assay: ATG_VDR_TRANS: Attagene TRANS-FACTORIAL HepG2 Assay for human Vitamin D Receptor (VDR) (AID 2283022; active = hit-call score of the fitted dose curve at least 0.9, where 1 is the maximum). In outline:
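HepG2 cells were transiently transfected with multiple GAL4-UAS reporter units, so signal reflects exogenous chimeric receptor-Gal4 activity. After 24 h compound exposure, reporter mRNA was measured by RT-PCR, fluorescent labelling and capillary electrophoresis, fitted for gain of signal versus DMSO.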

In assay [18] the target is human Retinoid X Receptor beta (RXRb), RXRB (gene 6257) (UniProt P28702). Kind of assay: ATG_RXRb_TRANS: Attagene TRANS-FACTORIAL HepG2 Assay for human Retinoid X Receptor beta (RXRb) (AID 2283013; active = hit-call score of the fitted dose curve at least 0.9, where 1 is the maximum). Put shortly:
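HepG2 cells were transiently transfected with multiplexed GAL4-UAS reporters and a chimeric RXRb-Gal4 construct, then exposed for 24 h. Reporter mRNA was quantified by RT-PCR, FAM labeling, HpaI digestion and capillary electrophoresis; gain of signal was scored against DMSO.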

Read-out in assay [19]: Monocyte Chemoattractant Protein-1 (MCP1), CCL2 (gene 6347)
Nature of the assay: BSK_3C_MCP1: BioMAP Diversity Plus: 3C Assay for Monocyte Chemoattractant Protein-1 (MCP1) Biomarker Activity (AID 2283017). The conditions noted are these: primary human endothelial cells (HUVEC); actives raise or lower the signal. In outline:
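Primary human umbilical vein endothelial cells (3C system) were exposed to test chemical for 24 h, after which MCP-1 was quantified by ELISA. Activity was fitted bidirectionally against DMSO as negative control and baseline.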

Read-out in assay [20]: Human Leukocyte Antigen - DR isotype (HLADR), HLA-DRA (gene 3122)
Kind of assay: BSK_3C_HLADR: BioMAP Diversity Plus: 3C Assay for Human Leukocyte Antigen - DR isotype (HLADR) Biomarker Activity (AID 2283019).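 Also: ELISA of cell-surface HLA-DR on HUVEC 24 h after dosing.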 The following applies: primary human endothelial cells (HUVEC); actives raise or lower the signal. Put shortly:
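Primary human umbilical vein endothelial cells (3C system) were dosed with compound and cell-surface HLA-DR was quantified by ELISA at 24 h. Activity was fitted bidirectionally against DMSO as negative control and baseline.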

Sequence of human RAR-related Orphan Receptor gamma (RORg), RORC (gene 6097) (P51449 whole entry, looked up, the tested form may be a part): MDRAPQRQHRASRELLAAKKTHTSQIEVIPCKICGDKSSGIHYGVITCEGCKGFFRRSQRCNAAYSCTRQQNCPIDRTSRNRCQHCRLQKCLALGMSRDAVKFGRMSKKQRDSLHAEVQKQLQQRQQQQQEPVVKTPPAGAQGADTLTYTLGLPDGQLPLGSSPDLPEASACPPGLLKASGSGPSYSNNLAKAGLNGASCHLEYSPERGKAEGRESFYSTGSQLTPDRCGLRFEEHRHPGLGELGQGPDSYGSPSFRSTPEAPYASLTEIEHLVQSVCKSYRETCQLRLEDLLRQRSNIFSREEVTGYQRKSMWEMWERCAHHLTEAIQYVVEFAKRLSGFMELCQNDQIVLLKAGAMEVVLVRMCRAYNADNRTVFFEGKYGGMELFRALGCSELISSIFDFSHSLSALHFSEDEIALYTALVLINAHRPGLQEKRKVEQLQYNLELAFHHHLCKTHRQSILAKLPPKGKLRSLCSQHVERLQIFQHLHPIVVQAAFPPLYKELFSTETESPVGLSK
Sequence of human Thyroid Receptor alpha (THRa1), THRA (gene 7067) (P10827 whole entry, looked up, the tested form may be a part): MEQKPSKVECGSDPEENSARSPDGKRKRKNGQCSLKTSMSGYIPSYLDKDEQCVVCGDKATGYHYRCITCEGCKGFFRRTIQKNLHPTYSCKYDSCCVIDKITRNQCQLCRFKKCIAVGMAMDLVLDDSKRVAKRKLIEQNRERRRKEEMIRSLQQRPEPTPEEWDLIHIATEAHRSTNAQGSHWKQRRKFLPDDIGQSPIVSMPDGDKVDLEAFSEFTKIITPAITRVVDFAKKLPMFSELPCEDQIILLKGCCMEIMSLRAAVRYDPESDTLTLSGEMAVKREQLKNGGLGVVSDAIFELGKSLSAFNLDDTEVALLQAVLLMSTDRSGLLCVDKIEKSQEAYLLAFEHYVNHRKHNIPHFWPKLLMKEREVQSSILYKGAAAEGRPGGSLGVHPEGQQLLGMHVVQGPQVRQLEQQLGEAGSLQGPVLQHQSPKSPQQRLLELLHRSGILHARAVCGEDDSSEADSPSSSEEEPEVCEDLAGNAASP
Sequence of human Retinoid X Receptor beta (RXRb), RXRB (gene 6257) (P28702 whole entry, looked up, the tested form may be a part): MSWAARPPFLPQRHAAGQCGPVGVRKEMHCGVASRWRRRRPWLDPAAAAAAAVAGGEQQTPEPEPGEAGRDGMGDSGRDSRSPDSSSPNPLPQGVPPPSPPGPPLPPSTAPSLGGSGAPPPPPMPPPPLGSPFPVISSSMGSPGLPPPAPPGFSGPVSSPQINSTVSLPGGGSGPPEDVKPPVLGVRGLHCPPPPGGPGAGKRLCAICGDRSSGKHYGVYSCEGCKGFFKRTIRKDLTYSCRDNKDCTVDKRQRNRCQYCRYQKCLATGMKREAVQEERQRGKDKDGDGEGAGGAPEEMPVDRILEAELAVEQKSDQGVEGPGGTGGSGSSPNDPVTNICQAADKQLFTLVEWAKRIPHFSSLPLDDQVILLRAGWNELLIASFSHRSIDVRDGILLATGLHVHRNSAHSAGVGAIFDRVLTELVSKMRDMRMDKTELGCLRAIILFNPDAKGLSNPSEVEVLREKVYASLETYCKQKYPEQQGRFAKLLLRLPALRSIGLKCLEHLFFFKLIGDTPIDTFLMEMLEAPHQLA
Sequence of human Vitamin D Receptor (VDR), VDR (gene 7421) (P11473 whole entry, looked up, the tested form may be a part): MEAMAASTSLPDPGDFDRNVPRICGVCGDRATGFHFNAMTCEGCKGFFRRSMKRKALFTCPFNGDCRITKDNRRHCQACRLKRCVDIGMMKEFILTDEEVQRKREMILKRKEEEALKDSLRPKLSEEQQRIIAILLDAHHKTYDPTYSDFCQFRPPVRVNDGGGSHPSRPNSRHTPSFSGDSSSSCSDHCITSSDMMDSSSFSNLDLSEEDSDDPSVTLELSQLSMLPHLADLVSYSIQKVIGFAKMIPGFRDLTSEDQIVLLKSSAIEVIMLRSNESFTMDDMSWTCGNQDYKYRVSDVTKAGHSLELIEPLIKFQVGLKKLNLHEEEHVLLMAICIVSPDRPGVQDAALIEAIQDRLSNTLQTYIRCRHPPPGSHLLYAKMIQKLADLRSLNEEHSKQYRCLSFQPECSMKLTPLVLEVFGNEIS
Sequence of E-selectin (Homo sapiens) (P16581 whole entry, looked up): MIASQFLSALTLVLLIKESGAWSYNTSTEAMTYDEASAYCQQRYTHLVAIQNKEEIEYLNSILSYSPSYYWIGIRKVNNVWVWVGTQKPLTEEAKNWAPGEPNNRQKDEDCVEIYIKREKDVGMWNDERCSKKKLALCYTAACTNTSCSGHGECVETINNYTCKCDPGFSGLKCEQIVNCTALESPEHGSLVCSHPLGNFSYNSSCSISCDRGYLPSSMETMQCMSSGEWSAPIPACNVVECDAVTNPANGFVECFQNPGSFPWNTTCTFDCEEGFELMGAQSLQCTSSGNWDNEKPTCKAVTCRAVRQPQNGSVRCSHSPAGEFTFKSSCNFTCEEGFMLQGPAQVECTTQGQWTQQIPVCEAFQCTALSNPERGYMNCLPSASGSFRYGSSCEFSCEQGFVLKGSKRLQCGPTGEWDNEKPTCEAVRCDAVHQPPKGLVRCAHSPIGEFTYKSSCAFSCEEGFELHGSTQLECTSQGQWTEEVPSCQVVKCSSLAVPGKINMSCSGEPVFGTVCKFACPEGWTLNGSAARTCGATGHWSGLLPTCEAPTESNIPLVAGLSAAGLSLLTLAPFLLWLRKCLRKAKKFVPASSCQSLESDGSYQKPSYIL
Sequence of Retinoic acid receptor RXR-alpha (Homo sapiens) (P19793 whole entry, looked up, the tested form may be a part): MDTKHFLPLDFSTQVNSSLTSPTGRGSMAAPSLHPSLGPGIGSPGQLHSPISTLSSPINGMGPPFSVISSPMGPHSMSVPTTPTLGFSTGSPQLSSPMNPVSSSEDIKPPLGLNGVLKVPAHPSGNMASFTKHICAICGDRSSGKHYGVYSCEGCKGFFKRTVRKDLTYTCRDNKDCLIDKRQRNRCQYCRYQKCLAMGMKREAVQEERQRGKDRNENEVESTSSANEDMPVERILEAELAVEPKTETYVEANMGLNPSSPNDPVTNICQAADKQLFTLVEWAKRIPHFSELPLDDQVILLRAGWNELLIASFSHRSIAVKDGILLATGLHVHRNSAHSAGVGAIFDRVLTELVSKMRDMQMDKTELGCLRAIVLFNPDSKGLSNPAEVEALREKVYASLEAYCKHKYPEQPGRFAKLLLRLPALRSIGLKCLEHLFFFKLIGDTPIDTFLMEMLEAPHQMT

For the molecule `Cc1cc(Cl)ccc1OC(C)C(=O)O` (centres undefined), the molecule was classed as inactive in [1], in [2], in assay [3], in assay [4], in assay [5] and in [6]. The result in assay [7], in assay [8], in assay [9], in assay [10], in assay [11] and in assay [12] was inactive. For the same molecule, the outcome in assay [13], in [14] and in assay [15] was inactive.
Regarding `CC(C)[C@H](C(=O)OC(C#N)c1cccc(Oc2ccccc2)c1)c1ccc(OC(F)F)cc1` (some centres undefined), the call in assay [16] was inactive.
On the same count and under the same terms, under `CCN(N=O)C(N)=O` stands “inactive”.
With `CCCCS(=O)(=O)Cl`, the outcome in assay [1] and in assay [17] was inactive.
As for `ClCCCCl`, the molecule was classed as inactive in [1] and in assay [17].
For `Cc1cc(Cl)ccc1OCCCC(=O)O`, the outcome in assay [1] and in assay [17] was inactive. For the same molecule, the half-maximal activity concentration (AC50) in [18] was 27.7 µM (active).
For the molecule `N#CS`, the outcome in [16] and in [18] was inactive.
Consider `C[C@@H]1O[C@@H](O[C@H]2C[C@@H](O)[C@]3(CO)[C@H]4[C@H](O)C[C@]5(C)[C@@H](C6=CC(=O)OC6)CC[C@]5(O)[C@@H]4CC[C@]3(O)C2)[C@H](O)[C@H](O)[C@H]1O`, for which the call in assay [1] and in assay [2] was inactive.
With `Nc1nc(N)nc(Cl)n1`, the result in assay [1] and in assay [2] was inactive.
As for `CN(C)CCN(C)C`, the outcome in [1], in [18] and in assay [17] was inactive.
Turning to `O=[N+]([O-])c1cccc2ccccc12`, the outcome in assay [16], in [2], in assay [3], in assay [4], in [19] and in [5] was inactive. Also, the outcome in assay [6], in assay [7], in assay [8], in assay [9], in [10] and in assay [11] was inactive. Moreover, the result in [12], in assay [13], in assay [14] and in assay [15] was inactive. For the same molecule, the AC50 in assay [18] was 100 µM (active).
For the molecule `CC(=O)CN(CC(C)=O)N=O`, the call in [16] and in assay [18] was inactive.
As to `CN(C)C(=S)S`, the call in assay [16], in [2], in assay [3], in assay [5], in [20] and in assay [6] was inactive. For the same molecule, the result in assay [7], in assay [17], in [8], in assay [10], in [11] and in [12] was inactive. Moreover, the outcome in [13], in assay [14] and in assay [15] was inactive. The AC50 in [18] is 27 µM (active); in assay [4], 29.6 µM (active); in assay [9] it was 13.2 µM (active).
For the molecule `CC(C)O.CC(C)O.OCCN(CCO)CCO.OCCN(CCO)CCO.[Ti]`, the molecule was called inactive in [16], in assay [18], in assay [2], in [3], in assay [4] and in assay [5]. Further, the result in assay [6], in [7], in assay [8], in assay [9], in assay [10] and in assay [11] was inactive. The outcome in [12], in [13], in [14] and in assay [15] was inactive.
In the case of `O=C(NC(=O)c1c(F)cccc1F)Nc1cc(Cl)c(OC(F)(F)C(F)C(F)(F)F)cc1Cl` (centres undefined), the result in assay [16], in assay [18] and in [17] was inactive.
As to `Oc1ccc(Cc2ccc(O)cc2)cc1`, the outcome in [16], in [18], in assay [2], in assay [3], in assay [4] and in [19] was inactive. Further, the outcome in [5], in assay [20], in assay [6], in [7], in assay [8] and in assay [9] was inactive. For the same molecule, the result in assay [10], in [11], in [12], in assay [13], in assay [14] and in [15] was inactive.
As to `O=NN1CCCCCC1`, the outcome in [16], in [18] and in assay [2] was inactive.
As to `N#CCC#N`, the AC50 in assay [16] is 43.1 µM (active); in assay [18] it was 10.3 µM (active). Also, the call in [2] and in [17] was inactive.
